Test results reported in PubChem BioAssay (NCI).
“And” between values parts separate entries of the source, which are not always exact repeats. Equal entries are not always repeated. The panel holds about 83,000 compounds, 20% with a hit somewhere; the sample as a whole holds those more often.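 Testing used 96-well plates and a 48-hour single-concentration exposure. Example: -40 means 40% of the starting cells died.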 The source made the active and inactive calls. The calls were made as follows: active = growth percent below 10; inactive = the rest.

Key:
Assay in all cases: NCI-60 one-dose screen, 48 h (100 = growth as untreated, 0 = no growth, -100 = all killed)
HCT-15 colon = conditions: 10 µM
HT29 colon = conditions: 10 µM
SNB-75 CNS = conditions: 10 µM
SNB-19 CNS = conditions: 10 µM
U251 CNS = conditions: 10 µM
PC-3 prostate = conditions: 10 µM
SK-MEL-5 melanoma = conditions: 10 µM
UACC-62 melanoma = test system: UACC-62 melanoma
LOX IMVI melanoma = conditions: 10 µM
SK-MEL-2 melanoma = conditions: 10 µM
EKVX NSCLC = conditions: 10 µM
SN12C renal = conditions: 10 µM
UO-31 renal = conditions: 10 µM
TK-10 renal = test system: TK-10 renal
ACHN renal = conditions: 10 µM
CAKI-1 renal = conditions: 10 µM
HL-60(TB) leukemia = conditions: 10 µM
CCRF-CEM leukemia = conditions: 10 µM
SK-MEL-28 melanoma = conditions: 10 µM
A498 renal = conditions: 10 µM

Measured: growth

CC1CCC2(OC1)OC1C(O)C3C4CCC5CC(OC6OC(CO)C(OC7OC(CO)C(O)C(OC8OCC(O)C(O)C8O)C7OC7OC(CO)C(O)C(OC8OC(CO)C(O)C(O)C8O)C7O)C(O)C6O)C(O)CC5(C)C4CCC3(C)C1C2C (centres undefined)
active: HT29 colon -40.5% | SNB-75 CNS -32% | SNB-19 CNS -71.7% | U251 CNS -51.1% | PC-3 prostate -93.4% | SK-MEL-5 melanoma -62.2% | UACC-62 melanoma; 100 µM -89.7% and -92% | LOX IMVI melanoma -69.8% | SK-MEL-2 melanoma 8.3% | EKVX NSCLC -17.2% | SN12C renal -26.9% | UO-31 renal -96.8% | TK-10 renal; 10 µM -27.4% | TK-10 renal; 100 µM -99% and -94% | ACHN renal 1.57% | CAKI-1 renal -63% | HL-60(TB) leukemia -17.1% | CCRF-CEM leukemia -15.7%
inactive: HCT-15 colon 37.3% | UACC-62 melanoma; 10 µM 22.5%

COc1cc(/C=C\[N+](=O)[O-])ccc1O
9.29% (active) and 48.1% (inactive): HL-60(TB) leukemia
-12% (active) and 75.9% (inactive): HCT-15 colon
inactive: HT29 colon 32.3% and 90.3% | SNB-75 CNS 93.6% and 96.7% | SNB-19 CNS 82.6% and 81.2% | U251 CNS 50.1% and 64.1% | PC-3 prostate 97.6% and 90.3% | SK-MEL-5 melanoma 77% and 79.3% | UACC-62 melanoma; 10 µM unless noted 61.1% and 80.2% | SK-MEL-28 melanoma 55.8% and 97.3% | SK-MEL-2 melanoma 87.7% and 93.5% | EKVX NSCLC 108% and 91.7% | SN12C renal 67.3% and 94.1% | UO-31 renal 44.5% and 70.1% | TK-10 renal; 10 µM unless noted 23.5% and 87.1% | ACHN renal 13.4% and 82.9% | CAKI-1 renal 74.4% | A498 renal 97.6% and 102%
6.86% (active) and 70.4% (inactive): CCRF-CEM leukemia
-66.1% (active) and 46.7% (inactive): LOX IMVI melanoma

CC12OOC(c3ccccc31)c1c2ccc2ccccc12 (centres undefined)
active: HCT-15 colon -93.2% | HT29 colon -81.3% | SNB-75 CNS -20.4% | PC-3 prostate -74.4% | LOX IMVI melanoma -91.2% | EKVX NSCLC -51.5% | UO-31 renal -95.4% | TK-10 renal; 10 µM unless noted -42.6% | ACHN renal -100% | CAKI-1 renal -56.1% | HL-60(TB) leukemia -63.5% | CCRF-CEM leukemia -41.8%
inactive: SNB-19 CNS 64.8% | U251 CNS 50.3% | SK-MEL-5 melanoma 61.7% | UACC-62 melanoma; 10 µM unless noted 59.6% | SK-MEL-2 melanoma 71.7% | SN12C renal 94.4% | A498 renal 133%

[Cl][Hg][c]1ccc2ccccc2c1
inactive: U251 CNS 93.1%
active: HCT-15 colon -72.3% | HT29 colon -71.3% | SNB-75 CNS -85.3% | SNB-19 CNS -62.9% | PC-3 prostate -35.1% | SK-MEL-5 melanoma -100% | UACC-62 melanoma; 10 µM unless noted -43% | LOX IMVI melanoma -100% | SK-MEL-28 melanoma -89% | SK-MEL-2 melanoma -90.7% | EKVX NSCLC -48.6% | SN12C renal -67.1% | UO-31 renal -89.3% | TK-10 renal; 10 µM unless noted -95.3% | ACHN renal -85.5% | CAKI-1 renal -94% | A498 renal -9.18% | HL-60(TB) leukemia -20.3% | CCRF-CEM leukemia 0.0061%

CC(=O)Nc1c2sscc-2n(C)c1=O
active: HCT-15 colon -100% | HT29 colon -76.2% | SNB-75 CNS -98.3% | SNB-19 CNS -100% | U251 CNS -100% | PC-3 prostate -95.9% | SK-MEL-5 melanoma -100% | UACC-62 melanoma; 10 µM unless noted -99.2% | LOX IMVI melanoma -98.3% | SK-MEL-2 melanoma -76% | EKVX NSCLC -98.8% | SN12C renal -98.5% | UO-31 renal -100% | TK-10 renal; 10 µM unless noted -100% | ACHN renal -100% | CAKI-1 renal -100% | A498 renal -100% | HL-60(TB) leukemia -53% | CCRF-CEM leukemia -58.3%

CC(C)(C)OOC(=O)/C=C\C(=O)OOC(C)(C)C
inactive: HCT-15 colon 106% | HT29 colon 105% | SNB-75 CNS 98.5% | SNB-19 CNS 91.9% | U251 CNS 99.2% | PC-3 prostate 95.4% | SK-MEL-5 melanoma 106% | UACC-62 melanoma; 10 µM unless noted 94.7% | LOX IMVI melanoma 107% | SK-MEL-28 melanoma 109% | SK-MEL-2 melanoma 103% | EKVX NSCLC 123% | SN12C renal 97.3% | UO-31 renal 103% | TK-10 renal; 10 µM unless noted 101% | ACHN renal 108% | CAKI-1 renal 127% | A498 renal 109% | HL-60(TB) leukemia 74.6% | CCRF-CEM leukemia 96.4%

COc1cc(/C=C(/C)[N+](=O)[O-])ccc1O
55.4% (inactive) and -53.8% (active): UACC-62 melanoma; 10 µM unless noted
33.1% (inactive) and -9.24% (active): SK-MEL-28 melanoma
-21.2% (active) and 61.7% (inactive): TK-10 renal; 10 µM unless noted
-39.8% (active) and 16.4% (inactive): ACHN renal
74.3% (inactive) and 1.18% (active): SNB-75 CNS
inactive: SNB-19 CNS 81.5% and 75.1% | U251 CNS 25.4% and 28% | PC-3 prostate 60.7% and 56.6% | SK-MEL-5 melanoma 82.3% and 64.6% | SK-MEL-2 melanoma 19.6% and 72.1% | EKVX NSCLC 84.6% | SN12C renal 27.5% and 23.2% | A498 renal 87.9% and 100%
active: HCT-15 colon -48.3% and 1.2% | HT29 colon 3.02% and -26.9% | LOX IMVI melanoma -25.7% and -73.2% | UO-31 renal -10.8% and -16.8% | CAKI-1 renal -0.672% | HL-60(TB) leukemia -17.3% and -34.3% | CCRF-CEM leukemia -35%

COC12c3c(C)cc(O)c4c(=O)occ(c34)C(=O)C1C13COC(=O)c4c(O)cc(C)c(c41)C(=O)C2C3OC(C)=O (centres undefined)
inactive: HCT-15 colon 100% | HT29 colon 105% | SNB-75 CNS 89.6% | SNB-19 CNS 97.6% | U251 CNS 102% | PC-3 prostate 80.2% | SK-MEL-5 melanoma 111% | UACC-62 melanoma; 10 µM unless noted 97.5% | LOX IMVI melanoma 104% | SK-MEL-28 melanoma 91.6% | SK-MEL-2 melanoma 81.5% | SN12C renal 102% | UO-31 renal 91.5% | TK-10 renal; 10 µM unless noted 110% | ACHN renal 100% | CAKI-1 renal 156% | A498 renal 114% | HL-60(TB) leukemia 100% | CCRF-CEM leukemia 96.2%

O=C(CCl)Nc1ccc(Cl)cc1
inactive: HCT-15 colon 37.2% | HT29 colon 41.2% | SNB-75 CNS 62.4% | SNB-19 CNS 79.1% | PC-3 prostate 62.9% | SK-MEL-5 melanoma 30.3% | UACC-62 melanoma; 10 µM unless noted 47.1% | LOX IMVI melanoma 38.3% | SK-MEL-28 melanoma 69.5% | EKVX NSCLC 101% | SN12C renal 35.8% | UO-31 renal 79.7% | TK-10 renal; 10 µM unless noted 66.7% | ACHN renal 62.4% | A498 renal 113% | HL-60(TB) leukemia 66.3% | CCRF-CEM leukemia 26.3%
active: U251 CNS 0.303% | CAKI-1 renal -7.72%

Cc1cc([N+](=O)[O-])c2ccccc2[n+]1[O-]
inactive: SK-MEL-28 melanoma 41.8% and 15.2% | EKVX NSCLC 89.4%
41% (inactive) and -30.6% (active): HL-60(TB) leukemia
active: HCT-15 colon -25.7% and -13.2% | HT29 colon -24.6% and -48.6% | SNB-75 CNS -63.6% and -53.8% | SNB-19 CNS -4.83% and -14.1% | U251 CNS -12.7% and -32.2% | PC-3 prostate -10.8% and -56% | SK-MEL-5 melanoma -84% and -58.2% | UACC-62 melanoma; 10 µM unless noted -55.5% and -86.3% | LOX IMVI melanoma 7.14% and -48.7% | SK-MEL-2 melanoma -57.5% and -79.5% | SN12C renal -5.98% and -21.1% | UO-31 renal -26.7% and -48.8% | TK-10 renal; 10 µM unless noted -31.3% and -29.9% | ACHN renal -35.6% and -73.4% | CAKI-1 renal 8.17% and -82.2% | A498 renal -59.8% and -80.3%
17% (inactive) and -2.8% (active): CCRF-CEM leukemia

CC(Cc1ccc2c(c1)OCO2)NN (centres undefined)
inactive: HCT-15 colon 102% | HT29 colon 98.7% | SNB-75 CNS 90.6% | SNB-19 CNS 105% | U251 CNS 88.9% | PC-3 prostate 76.3% | SK-MEL-5 melanoma 93.6% | UACC-62 melanoma; 10 µM unless noted 95.6% | LOX IMVI melanoma 92.2% | SK-MEL-28 melanoma 105% | SK-MEL-2 melanoma 101% | EKVX NSCLC 84.2% | SN12C renal 102% | UO-31 renal 96.7% | TK-10 renal; 10 µM unless noted 93% | ACHN renal 98.7% | A498 renal 77.2% | HL-60(TB) leukemia 81.8% | CCRF-CEM leukemia 84.1%

O=[N+]([O-])c1ccc(N2CCOCC2)c2c1no[n+]2[O-]
active: HCT-15 colon -19.3% | HT29 colon -29.3% | SNB-75 CNS -15.5% | U251 CNS 2.99% | UACC-62 melanoma; 10 µM unless noted -24.9% | LOX IMVI melanoma -14.3% | SK-MEL-2 melanoma -4.77% | UO-31 renal 8.16% | TK-10 renal; 10 µM unless noted -0.265% | A498 renal -14.1% | HL-60(TB) leukemia -16.7%
inactive: SNB-19 CNS 28.8% | PC-3 prostate 10.9% | SK-MEL-5 melanoma 25.4% | SK-MEL-28 melanoma 49.3% | EKVX NSCLC 46.5% | SN12C renal 16.8% | ACHN renal 13.6% | CAKI-1 renal 26.1%
